# PubChem BioAssay
# Several values for one entry are separate records, joined by “and”; a condition that tells them apart may be missing. Identical values can stand only once. Records with an inconclusive call do not appear. Activity calls are given as the source filed them. Unless noted, cut-off not given; nearly all actives show AC50 up to about 26 µM.
# Assays:
# [1] = growth inhibition of DIPG glioma cells, dose response, cell-based, SU-DIPG-XIII, MIPE5.0, CellTiter-Glo, qHTS (AID 1347064; cut-off not given, nearly all actives have AC50 up to about 23 µM); details: SU-DIPG-XIII viability, CellTiter-Glo ATP luminescence
# [2] = JHH-DIPG-1 glioma cell viability, MIPE5.0 library, CellTiter-Glo luminescence, qHTS (AID 1347067); details: JHH-DIPG-1 glioma viability, CellTiter-Glo ATP luminescence;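 further: cells exposed to compound for 48 hours before readout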
# [3] = viability loss in pontine glioma line – cell-based, SU-DIPG-XXV, MIPE5.0, CellTiter-Glo, qHTS, dose response (AID 1347065); details: CellTiter-Glo ATP luminescence;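 further: cells exposed to compound for 48 hours before ATP readout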
# [4] = SU-DIPG-XXV glioma cell viability, MIPE5.0 library, qHTS (AID 1347068; cut-off not given, nearly all actives have IC50 up to about 30 µM)
# [5] = sensitizers of A549 cells to miR-34 induction, primary screen, imaging, A549 dox-inducible miR-34, nuclei and caspase counts (AID 1347080;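 active means compounds whose cell count with miR-34 switched on is under 0.7 times the count with it off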); details: A549 miR-34 inducible, Hoechst nuclei count, 48 h
# [6] = survival rescue of mitochondrial mutant cells in low glucose, primary screen, MELAS cybrids, Rieske KO mouse fibroblasts, CellTiter-Glo (AID 1508586;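 active means mean z-score across replicates of 1.96 or higher in either the MELAS or the Rieske mutant cell line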;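 further: z relative to plate mean and SD of compound and empty wells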)
# [7] = viability rescue of complex I mutant cybrids, primary screen, cell-based, galactose medium, ATP luminescence (AID 1645843;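 active means z-score of at least 1.8 in each of two replicates, scored against plate mean and spread of sample wells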;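 further: positive z means more ATP and so rescue of galactose-driven cybrid death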); details: complex I mutant cybrid cells, 72 h, stronger effect = higher value
# [8] = modifiers of HSF1 nuclear foci, imaging, Selleck Cancer Library (AID 1347162; in the data active means plate-normalised HSF1 focus index below about 0.46); details: human cells, at 10 µM; SSMD: measured here: HSF1 foci SSMD mean; cell count: measured here: cell number; plate-normalised HSF1 focus index: stronger effect = lower value
# [9] = ovarian cancer cell viability with rucaparib, profiling panel, oncology-focused library, rucaparib conditional (AID 1508598;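 active means normalized viability below 100% at a tested concentration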); details: patient-derived ovarian cancer cells, CellTiter-Glo viability, 144 h, stronger effect = lower value
# [10] = liver-stage malaria parasite growth inhibition, primary screen, cell-based, HepG2, luciferase luminescence, HepG2 viability (AID 624349; in the data active means parasite load remaining mostly below about 12%, no sharp cut-off; inactive means mostly above about 10%;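 further: 100% = mean of DMSO negative control wells on the same plate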); details: P. berghei liver stage in HepG2, luciferase luminescence, concentration not given here; parasite load remaining: stronger effect = lower value; viability: measured here: HepG2 viability without parasites
# [11] = SU-DIPG-VI glioma cell viability, MIPE4.0 library, CellTiter-Glo luminescence, qHTS (AID 1347066; cut-off not given, nearly all actives have AC50 up to about 30 µM;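 further: cells exposed to compound for 48 hours before readout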); details: CellTiter-Glo ATP luminescence
# [12] = kinase inhibitors against Plasmodium liver-stage infection, cell-based, known kinase inhibitor set, luminescence, hepatoma host viability (AID 624392; call rule not given here;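 further: infected cells incubated roughly two days before readout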); details: Plasmodium liver stage in hepatoma cells, luciferase luminescence, concentration not given here; liver cell % of control: measured here: host liver cell viability; parasite % of control: stronger effect = lower value
# [13] = stronger effect = lower value, cell number ratio, induced over uninduced
# [14] = measured here: relative caspase fold change +Dox/-Dox
# [15] = measured here: total cells with miR-34 induction, stronger effect = lower value
# [16] = measured here: total cells without miR-34 induction
# [17] = MELAS cybrid survival, CellTiter-Glo 48 h, stronger effect = higher value
# [18] = Rieske KO mouse fibroblast survival, CellTiter-Glo 72 h
compound,measurement,setting,value
Nc1nc2c(c(=O)[nH]1)N1CN(c3ccc(C(=O)N[C@@H](CCC(=O)O)C(=O)O)cc3)CC1CN2 (stereo partly specified),outcome,[1],inactive
same,outcome,[2],inactive
Cc1nnc(C(C)C)n1C1CC2CCC(C1)N2CCC(NC(=O)C1CCC(F)(F)CC1)c1ccccc1 (stereo unspecified),outcome,[1],inactive
same,outcome,[3],inactive
same,outcome,[2],inactive
same,outcome,[4],inactive
same,fold change,[5]; [13],0.913 (inactive) and 0.876 (inactive)
same,fold change,[5]; [14],0.655 and 0.632
same,cell count,[5]; [15],8280 and 7990
same,cell count,[5]; [16],9060 and 9120
same,z-score,[6]; [17],0.322 (inactive) and -0.218 (inactive)
same,z-score,[6]; [18],-0.412 and -0.846
same,z-score,[7],0.505 (inactive)
CCOCc1nc2c(N)nc3ccccc3c2n1CC(C)(C)O,outcome,[1],inactive
same,outcome,[3],inactive
same,outcome,[4],inactive
Nc1nccc(-c2c(-c3ccc(F)cc3)ncn2C2CCCCC2)n1,outcome,[1],inactive
same,outcome,[2],inactive
same,outcome,[4],inactive
Cn1cc(-c2cnc3ccc4ccc(CS(=O)(=O)NCc5ccccn5)cc4c(=O)c3c2)cn1,outcome,[1],inactive
same,outcome,[3],inactive
same,outcome,[4],inactive
NCCCC[C@H](NC(=O)[C@@H](NC(=O)[C@H](Cc1c[nH]c2ccccc12)NC(=O)[C@H](CCCCN)NC(=O)[C@H](CCCCN)NC(=O)[C@H](Cc1c[nH]c2ccccc12)NC(=O)[C@H](Cc1c[nH]c2ccccc12)NC(=O)[C@H](CCCCN)NC(=O)[C@@H](N)CCCCN)C(c1ccccc1)c1ccccc1)C(N)=O,AC50,[3],20.9 µM (active)
OCCOc1ccc(/C(=C(/CCCl)c2ccccc2)c2ccccc2)cc1,outcome,[1],inactive
same,outcome,[4],inactive
CN(C)CCNC(=O)NC[C@H]1CC[C@@H]2[C@H](O1)c1cc(C(F)(F)F)ccc1N[C@H]2c1ccccc1,AC50,[3],0.186 µM (active)
O=C1CSC(=O)N1C(CCc1ccncc1)COc1ccc(-c2cccc([N+](=O)[O-])c2)cc1 (stereo unspecified),AC50,[3],18.6 µM (active)
same,AC50,[2],18.6 µM (active)
Cn1cc(-c2cc(Oc3cc(F)c(NC(=O)C4(C(=O)Nc5ccccc5)CC4)cc3F)ccn2)cn1,AC50,[3],16.6 µM (active)
same,AC50,[2],18.6 µM (active)
O=C(NCCCNc1nc(Nc2cccc(CN3CCOCC3)c2)ncc1C1CC1)C1CCC1,AC50,[3],7.42 µM (active)
CC1=C2C[C@H]3[C@@H](CC[C@@H]4C[C@H](NS(C)(=O)=O)CC[C@@]43C)[C@@H]2CC[C@@]2(C1)O[C@@H]1C[C@H](C)CN[C@H]1[C@H]2C,AC50,[3],20.9 µM (active)
O=C(Nc1cnccc1Cl)N1CCN(Cc2ccc3c(c2)OC(F)(F)O3)CC1,outcome,[1],inactive
same,outcome,[4],inactive
C[C@@H](Nc1cc(F)cc(F)c1)c1cc(C(=O)N(C)C)cc2c(=O)cc(N3CCOCC3)oc12,AC50,[3],9.34 µM (active)
CN1CCN(c2nc(C3=C(c4c[nH]c5ccccc45)C(=O)NC3=O)c3ccccc3n2)CC1,outcome,[1],inactive
same,outcome,[2],inactive
same,outcome,[4],inactive
same,fold change,[5]; [13],0.982 (inactive)
same,fold change,[5]; [14],0.809
same,cell count,[5]; [15],8410
same,cell count,[5]; [16],8570
same,SSMD,[8],1.44
same,cell count,[8],7110
same,plate-normalised HSF1 focus index,[8],1.09 (inactive)
same,z-score,[6]; [17],-0.37 (inactive)
same,z-score,[6]; [18],0.177
same,viability,"[9]; at 0.000305 µM, OCI-C5x cells, with rucaparib 10 µM, 100% = cells with rucaparib alone",105% (inactive)
same,viability,"[9]; at 0.000305 µM, OCI-C5x cells, without rucaparib",102% (inactive)
same,viability,"[9]; at 0.000305 µM, OCI-P5x cells, with rucaparib 20 µM, 100% = cells with rucaparib alone",96.2% (active)
same,viability,"[9]; at 0.000305 µM, OCI-P5x cells, without rucaparib",83.9% (active)
same,viability,"[9]; at 0.00122 µM, OCI-C5x cells, with rucaparib 10 µM, 100% = cells with rucaparib alone",116% (inactive)
same,viability,"[9]; at 0.00122 µM, OCI-C5x cells, without rucaparib",119% (inactive)
same,viability,"[9]; at 0.00122 µM, OCI-P5x cells, with rucaparib 20 µM, 100% = cells with rucaparib alone",102% (inactive)
same,viability,"[9]; at 0.00122 µM, OCI-P5x cells, without rucaparib",88.4% (active)
same,viability,"[9]; at 0.00488 µM, OCI-C5x cells, with rucaparib 10 µM, 100% = cells with rucaparib alone",112% (inactive)
same,viability,"[9]; at 0.00488 µM, OCI-C5x cells, without rucaparib",120% (inactive)
same,viability,"[9]; at 0.00488 µM, OCI-P5x cells, with rucaparib 20 µM, 100% = cells with rucaparib alone",106% (inactive)
same,viability,"[9]; at 0.00488 µM, OCI-P5x cells, without rucaparib",97.3% (active)
same,viability,"[9]; at 0.0195 µM, OCI-C5x cells, with rucaparib 10 µM, 100% = cells with rucaparib alone",114% (inactive)
same,viability,"[9]; at 0.0195 µM, OCI-C5x cells, without rucaparib",122% (inactive)
same,viability,"[9]; at 0.0195 µM, OCI-P5x cells, with rucaparib 20 µM, 100% = cells with rucaparib alone",102% (inactive)
same,viability,"[9]; at 0.0195 µM, OCI-P5x cells, without rucaparib",96.2% (active)
same,viability,"[9]; at 0.0781 µM, OCI-C5x cells, with rucaparib 10 µM, 100% = cells with rucaparib alone",113% (inactive)
same,viability,"[9]; at 0.0781 µM, OCI-C5x cells, without rucaparib",116% (inactive)
same,viability,"[9]; at 0.0781 µM, OCI-P5x cells, with rucaparib 20 µM, 100% = cells with rucaparib alone",110% (inactive)
same,viability,"[9]; at 0.0781 µM, OCI-P5x cells, without rucaparib",101% (inactive)
same,viability,"[9]; at 0.313 µM, OCI-C5x cells, with rucaparib 10 µM, 100% = cells with rucaparib alone",109% (inactive)
same,viability,"[9]; at 0.313 µM, OCI-C5x cells, without rucaparib",129% (inactive)
same,viability,"[9]; at 0.313 µM, OCI-P5x cells, with rucaparib 20 µM, 100% = cells with rucaparib alone",117% (inactive)
same,viability,"[9]; at 0.313 µM, OCI-P5x cells, without rucaparib",107% (inactive)
same,viability,"[9]; at 1.25 µM, OCI-C5x cells, with rucaparib 10 µM, 100% = cells with rucaparib alone",114% (inactive)
same,viability,"[9]; at 1.25 µM, OCI-C5x cells, without rucaparib",122% (inactive)
same,viability,"[9]; at 1.25 µM, OCI-P5x cells, with rucaparib 20 µM, 100% = cells with rucaparib alone",115% (inactive)
same,viability,"[9]; at 1.25 µM, OCI-P5x cells, without rucaparib",109% (inactive)
same,viability,"[9]; at 5 µM, OCI-C5x cells, with rucaparib 10 µM, 100% = cells with rucaparib alone",129% (inactive)
same,viability,"[9]; at 5 µM, OCI-C5x cells, without rucaparib",135% (inactive)
same,viability,"[9]; at 5 µM, OCI-P5x cells, with rucaparib 20 µM, 100% = cells with rucaparib alone",141% (inactive)
same,viability,"[9]; at 5 µM, OCI-P5x cells, without rucaparib",109% (inactive)
NC(=O)c1cnc2[nH]ccc2c1NC1C2CC3C[C@H]1CC(O)(C3)C2 (stereo partly specified),AC50,[3],9.34 µM (active)
Cc1ccc(C(=O)Nc2ccc(Oc3cc4cnn(C)c4cc3-c3cn[nH]c3)c(F)c2)c(=O)n1-c1ccc(F)cc1,AC50,[3],4.68 µM (active)
CNc1nc(Nc2cnn([C@H]3CCN(C4COC4)C[C@@H]3F)c2Cl)ncc1C(F)(F)F,AC50,[3],20.9 µM (active)
COc1ccc2nc3n[nH]c(C)c3c(NCCOCCO)c2c1,parasite load remaining,[10],46.1% (inactive)
same,viability,[10],90.1%
same,outcome,[1],inactive
same,outcome,[2],inactive
O=c1c(-n2ccnn2)c[nH]n1-c1cc(N2CCOCC2)ncn1,AC50,[3],20.9 µM (active)
same,outcome,[2],inactive
Cc1cc(/C=c2/sc3nc4ccccc4n3c2=O)c(C)n1-c1ccccc1,AC50,[3],20.9 µM (active)
same,outcome,[11],inactive
same,outcome,[2],inactive
same,outcome,[4],inactive
same,SSMD,[8],3.08
same,cell count,[8],7030
same,plate-normalised HSF1 focus index,[8],1.18 (inactive)
C#Cc1cccc(Nc2ncnc3cc4c(cc23)OCCOCCOCCO4)c1,outcome,[1],inactive
same,fold change,[5]; [13],1.01 (inactive)
same,fold change,[5]; [14],0.44
same,cell count,[5]; [15],7300
same,cell count,[5]; [16],7200
same,z-score,[6]; [17],0.219 (inactive)
same,z-score,[6]; [18],0.164
CC1(N)CCN(c2cnc(-c3cccc(Cl)c3Cl)c(N)n2)CC1,outcome,[1],inactive
same,outcome,[2],inactive
same,outcome,[4],inactive
CCNC1(C(N)=O)CCN(c2ncnc3c2nc(-c2ccccc2Cl)n3-c2ccc(Cl)cc2)CC1,AC50,[3],11.8 µM (active)
C[C@@H](Nc1ncnc2[nH]c(-c3ccc(O)cc3)cc12)c1ccccc1,outcome,[1],inactive
same,outcome,[4],inactive
CN(C)CCOc1cc(-c2cn[nH]c2)ccc1NC(=O)C1COc2ccccc2O1 (stereo unspecified),liver cell % of control,[12],74.6% and 79.4% and 100%
same,parasite % of control,[12],63.3% (inactive) and 69.1% (inactive) and 49.5% (inactive)
same,AC50,[3],7.42 µM (active)
same,outcome,[11],inactive
Nc1nc(OC(c2ccc(-c3cccc(F)c3)cc2)C(F)(F)F)cc(-c2ccc(C[C@@H](N)C(=O)O)cc2)n1 (stereo partly specified),AC50,[3],23.5 µM (active)
Cc1nnn(C)c1-c1cnc2c3ccc(C(C)(C)O)cc3n([C@H](c3ccccc3)C3CCOCC3)c2c1,AC50,[3],0.372 µM (active)
same,AC50,[2],8.33 µM (active)
Cc1ccc(Nc2nnc(Cc3ccncc3)c3ccccc23)cc1Br,AC50,[3],14.8 µM (active)
same,AC50,[2],18.6 µM (active)
CC1(C)CC[C@]2(C(=O)O)CC[C@]3(C)C(=CC[C@@H]4[C@@]5(C)C[C@@H](O)[C@H](O)C(C)(C)[C@@H]5CC[C@]43C)[C@@H]2C1,AC50,[3],20.9 µM (active)
Nc1ncnc2c1c(COc1cccc(Cl)c1)nn2C1CCOCC1,outcome,[1],inactive
same,outcome,[4],inactive
O=C(c1c(F)ccc(NS(=O)(=O)N2CC[C@@H](F)C2)c1F)c1c[nH]c2ncc(-c3cnc(C4CC4)nc3)cc12,AC50,[3],10.5 µM (active)
